In PubChem BioAssay AID1851 (National Center for Advancing Translational Sciences (NCATS), 2009):
The whole screen tested about 16,000 compounds, of which about 4,000 (25%) were called active. Another 26% or so got no clear call; they are omitted. The list is a sample of the results. Unmarked numbers belong to inactive results. Calls follow the shape of the dose curve; as a rule, active = well fitted curve in the direction sought with a large enough effect; inconclusive = small, poorly fitted or top-dose-only effect, or effect the other way; inactive = no such curve, though single readings can be large or run the other way.

biological target: Cytochrome P450 2C9 (Homo sapiens) (UniProt P11712); experiment: Cytochrome panel assay with activity outcomes; details: recombinant CYP, pro-luciferin dealkylation, luminescence, p450-cyp2c9; series mostly up to 57.1 µM
% is scaled to controls: 0 for no effect and ±100 for the full control effect.

Chain of Cytochrome P450 2C9 (Homo sapiens) (P11712 whole entry, looked up): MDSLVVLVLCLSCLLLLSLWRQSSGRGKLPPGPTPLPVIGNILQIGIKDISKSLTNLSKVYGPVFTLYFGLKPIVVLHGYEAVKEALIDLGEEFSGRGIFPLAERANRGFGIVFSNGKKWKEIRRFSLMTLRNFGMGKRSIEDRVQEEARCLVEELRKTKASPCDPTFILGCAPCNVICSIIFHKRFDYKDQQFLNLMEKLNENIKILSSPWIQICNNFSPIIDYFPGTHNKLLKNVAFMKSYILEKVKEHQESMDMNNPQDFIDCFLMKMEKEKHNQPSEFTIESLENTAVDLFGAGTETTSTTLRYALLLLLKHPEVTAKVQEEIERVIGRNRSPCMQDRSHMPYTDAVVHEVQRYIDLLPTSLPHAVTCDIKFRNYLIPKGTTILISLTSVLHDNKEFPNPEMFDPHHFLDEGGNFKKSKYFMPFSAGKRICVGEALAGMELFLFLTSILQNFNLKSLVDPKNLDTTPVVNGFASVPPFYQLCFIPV

SMILES | AC50 | activity, negative = inhibition
COc1cccc2[nH]c3c(N4CC(C)CC(C)C4)ncnc3c12 (stereo not drawn) | 10 µM (active) | 
COc1ccc(-n2c(=O)c(C)nc3cnc(N4CCOCC4)nc32)cc1 | inactive | 
OCCNc1ncnc2nc[nH]c12 |  | -11.4% [at 11.4 µM]
CCn1c(SCC(=O)Nc2ccccc2C(=O)OC)nnc1-c1ccc(N)cc1 | 22.4 µM (active) | 
CNc1ncncc1-c1ccccc1OC |  | 6.03% [at 2.29 µM]
C=CCn1c(=O)c2c(nc(-c3ccc(S(=O)(=O)O)cc3)n2C)n(C)c1=O | inactive | 
Cc1ccc(S(=O)(=O)N[C@@H](CCc2ccccc2)CC(=O)C(C)(C)C)cc1 | 3.98 µM (active) | 
Cc1cccc(Sc2c([N+](=O)[O-])ncn2C)n1 | inactive | 
O=c1[nH]c(=O)n([C@@H]2C[C@H](O)[C@H](CO)O2)cc1I |  | -5.5% [at 25.6 µM]
C[n+]1ccc(/C=C/c2ccc(Br)cc2)cc1 | inactive | 
CCN(CC)S(=O)(=O)N1CCC(C(=O)NCc2ccc(C)cc2)CC1 | inactive | 
Cc1ccc2c(c1)N[C@H](c1ccc(C(=O)O)cc1)c1cccn1-2 |  | -25.1% [at 11.4 µM]
COc1cccc([C@@H]2Oc3ccc(OC)cc3/C(=N/OC[C@@H](C)[C@H](OCc3ccccc3)C(C)C)[C@@H]2O)c1 | 3.98 µM (active) | 
O=c1c(-c2cc(F)cc(F)c2)nc2cnc(N3CCNCC3)nc2n1C1CC1 | 0.158 µM (active) | 
COc1ccccc1N1CCN(CCCCNC(=O)c2ccc3ccccc3c2)CC1 | inactive | 
CN(CC[C@@H](Oc1ccc(-c2ccccc2)cc1)c1ccc(F)cc1)CC(=O)O | 2.51 µM (active) | 
CC(CC(=O)O)(CC(=O)O)C(=O)O |  | -9.5% [at 11.4 µM]
Cc1cc(S(=O)(=O)NCCCN2CCOCC2)ccc1F | inactive | 
C=C[C@H](N)CCC(=O)O | inactive | 
CC(C)C[C@H](NC(=O)[C@@H](O)[C@H](N)Cc1ccccc1)C(=O)O | inactive | 
O=C(NCCc1ccc(Cl)cc1)c1ncn[nH]1 | inactive | 
O=C(CSc1nnc(-c2ccco2)n1-c1ccccc1)NCc1ccco1 | inactive | 
CCc1ccc(NC(=O)c2cc(C(C)C)on2)cc1 | inactive | 
C/C(=N\NC(=O)c1cccc(F)c1)c1ccc(Br)s1 | inactive | 
O=C(Oc1ccccc1)N1CCC2(CC1)CCN(c1ncccn1)CC2 | 15.8 µM (active) | 

SMILES | AC50 | activity, negative = inhibition
BrC(c1cccc2ccccc12)c1cccc2ccccc12 | 3.16 µM (active) | 
Cc1ccccc1CSc1nnc(-c2cccs2)n1Cc1ccco1 | 11.2 µM (active) | 
Cc1nc2cccc([N+](=O)[O-])c2n1CCCN(C)C |  | -4.5% [at 11.4 µM]
Cc1ccc(Nc2c([N+](=O)[O-])ccc3c2=NC2(CCCCC2)N=3)cc1 | 5.01 µM (active) | 
C[C@H](C[C@H](N)C(=O)O)C(=O)O | inactive | 
COc1ccc(C(=O)N2CCC3(CC2)CN(C(=O)NC(C)C)C3)cc1 | inactive | 
Nc1cc(N)nc(SCC(=O)c2ccccc2)n1 | inactive | 
COCCn1c(=O)c(-c2ccccc2)nc2cnc(Oc3cccc(Cl)c3)nc21 | 0.501 µM (active) | 
CO[C@]1(NC(=O)C2SC(=C(C(N)=O)C(=O)O)S2)C(=O)N2C(C(=O)O)=C(CSc3nnnn3C)CS[C@H]21 (stereo partly drawn) | inactive | 
NNC(=O)CCc1ccc2ccc3ccccc3c2c1 | 1.58 µM (active) | 
N#CCCn1c(=O)c(-c2ccc(F)cc2)nc2cnc(OCc3ccccc3)nc21 | inactive | 
CCn1c(-c2ccccc2Cl)nn(CC(=O)Nc2ccc(OC)cc2)c1=S | 2.24 µM (active) | 
Cc1ccc(SCC(=O)Nc2cccc(NC(=O)c3ccco3)c2)cc1 | 4.47 µM (active) | 
O=C(CN1CCN(c2ncccn2)CC1)NCCC1=CCCCC1 | 3.55 µM (active) | 
CCN(C(=O)c1cnc(N2CCN(c3ncccn3)CC2)c2ccccc12)c1cccc(Cl)c1 | 3.16 µM (active) | 
CCOc1ccc(CC(=O)Nc2sc(Cc3ccccc3)c(C)c2C(N)=O)cc1OCC | inactive | 
COC(=O)c1ccc(N2CCN(c3ccccc3)CC2)c(NC(=O)C2CC2)c1 | inactive | 
N=c1n(-c2ccccc2)c(O)cc(=O)n1-c1ccccc1 | inactive | 
CC(C)=NO[C@@H](C)c1cc(-c2c(C)cc(C)cc2C)no1 |  | -0.976% [at 11.4 µM]
Cc1cccc(N2CCN(C(=O)CSCc3c(C)noc3C)CC2)c1C | 12.6 µM (active) | 
CCOC(=O)c1c(C)oc2c1cc(O)c1ccccc12 | 1.12 µM (active) | 
COC(=O)[C@@]1(Cc2ccc(F)cc2)[C@H]2c3cc(C(=O)N(C)C)n(CCCNc4ccc(C(F)(F)F)cc4Cl)c3C[C@H]2CN1C(=O)c1ccccc1 | 20 µM (active) | 
COC(=O)C/C=C\[C@@H](C)[C@@H](/C=N\OC[C@@H]1O[C@H](c2ccccc2)C=C[C@@H]1Oc1ccc(OC)cc1)NS(=O)(=O)c1ccc(C)cc1 | 1.26 µM (active) | 
Cc1nnc(-c2cnn(-c3ccccc3)c2N)n1Cc1ccc(F)cc1 | 15.8 µM (active) | 
CC(C)(CN)CN |  | 2.97% [at 11.4 µM]

SMILES | AC50 | activity, negative = inhibition
C[C@@H]1C[C@@H]2[C@H]3CCC4=CC(=O)C=C[C@]4(C)[C@]3(Cl)[C@@H](O)C[C@@]2(C)[C@@]1(O)C(=O)CO | inactive | 
c1cncc(-c2ccc3ncnc(NC4CCNCC4)c3c2)c1 |  | 12.8% [at 2.29 µM]
Cc1ccc(C)c(-c2nn(-c3cc(N4CCN(CCO)CC4)ccc3[N+](=O)[O-])c(=O)c3ccccc23)c1 | 12.6 µM (active) | 
Cc1cc(C)cc(C(=O)N(NC(=O)Nc2ccc(Cl)cc2)C(C)(C)C)c1 | 5.01 µM (active) | 
O=c1c(-c2ccc(F)cc2)nc2cnc(N3CCNCC3)nc2n1-c1ccccc1 | inactive | 
O=C(NNC(=O)C1CC(c2cccnc2)=NO1)Nc1cccc(F)c1 (stereo not drawn) | inactive | 
C[C@@H]1c2cccc(O)c2C(O)=C2C(=O)[C@@]3(O)C(O)=C(C(N)=O)C(=O)[C@@H](N(C)C)[C@@H]3[C@@H](O)[C@@H]21 | inactive | 
CC(=O)OCC1=C(C(=O)O)N2C(=O)[C@@H](NC(=O)CSc3ccncc3)[C@@H]2SC1 | inactive | 
c1nc(N2CCNCC2)c2cc(-c3ccc4c(c3)OCO4)ccc2n1 |  | 14.4% [at 2.29 µM]
Cc1ccc(-n2nnnc2-c2cnc3ccc(Cl)cc3c2-c2ccccc2)cc1 | 8.91 µM (active) | 
Cc1sc2ccccc2[n+]1CCC(=O)O |  | 9.02% [at 11.4 µM]
Cc1cc2nc(-c3ccc(SCC(=O)N4CCc5ccccc54)nc3)[nH]c2cc1C | 3.55 µM (active) | 
CC(=O)NCCNc1nc(-c2ccc3c(c2)OCO3)nc2ccccc12 |  | 5.84% [at 2.29 µM]
CN(C)c1ncc2nc(-c3ccc(Cl)cc3)c(=O)n(Cc3cccs3)c2n1 | inactive | 
CCOC(=O)c1c(C)nc2sc3c(=O)n(-c4ccc(OC)cc4)nnc3c2c1-c1ccc(OC)cc1 | 10 µM (active) | 
Cc1cccc(CNc2ncnc3ccc(-c4ccc5c(c4)OCO5)cc23)c1 | 0.316 µM (active) | 
CN(C)Cc1ccccc1-c1ccc2ncnc(N(C)C)c2c1 |  | 9.43% [at 2.29 µM]
CC(C)CO[C@H](c1ccc2c(c1)OCO2)[C@H](C)Br | 2 µM (active) | 
CCC(Sc1ncccc1C(=O)O)C(=O)N1CCOCC1 (stereo not drawn) | inactive | 
CC(=O)Nc1ccc(NC(=O)c2ccccc2CC[N+](=O)[O-])cc1 | inactive | 
CCCc1cc2c(n1Cc1cc(F)cc(F)c1)C(C)C1CN(C(=O)c3ccccc3)C(C)(C(=O)OC)C21 (stereo not drawn) | 6.31 µM (active) | 
CC(=O)N(C)c1nnc(-c2cnccn2)s1 | inactive | 
O=C(NCCNc1ccc([N+](=O)[O-])cc1)c1ccccc1Br | 14.1 µM (active) | 
CCOc1ccc(-n2c(SCC(=O)Nc3ccc4c(c3)OCCO4)nc3c(c2=O)SCC3)cc1 | 2.82 µM (active) | 
CCOc1ncnc2c1oc1nc(CC(C)C)c3c(c12)CC(C)(C)OC3 | 20 µM (active) | 

SMILES | AC50 | activity, negative = inhibition
CCCC1(C(=O)OC)C=C2C(=C(c3ccccc3)C(=O)C2C)CN1 (stereo not drawn) | 5.01 µM (active) | 
CN(C)C[C@H]1CCC2=C(C1=O)C(c1ccc(Cl)c(Cl)c1)C1=C(CC[C@H](CN(C)C)C1=O)O2 |  | -1.08% [at 11.4 µM]
Cc1cccc(C)c1NC(=O)c1cc2c(=O)c3ccccc3oc2nc1C(F)(F)F | inactive | 
CCCCSCc1nc2nc(Cl)c(Cl)nc2[nH]1 | 0.501 µM (active) | 
Cn1c(C(=O)O)c(CC(=O)NCc2cccnc2)c2ccccc21 | 3.55 µM (active) | 
Cc1ccc(-c2c(C)sc(NC(=O)C3C4CCC(O4)C3C(=O)O)c2C(=O)OC(C)C)cc1 (stereo not drawn) | inactive | 
CC1(C)CC(=O)C2=C(C1)N(Cc1ccccc1)C(=O)C2(O)C(F)(F)F (stereo not drawn) | inactive | 
CCC(NC(=O)Nc1cc(OC)c(OC)c(OC)c1)(C(F)(F)F)C(F)(F)F | 14.1 µM (active) | 
c1ccc(Nc2ncnc3ccc(-c4ccoc4)cc23)cc1 |  | 1.19% [at 2.29 µM]
CCOc1ccc(N(C(=O)/C=C/C(=O)Nc2cc(C)on2)C(C(=O)NC2CCCC2)c2ccccc2C)cc1 (stereo not drawn) | 3.16 µM (active) | 
O=C(O)c1nc(-c2ccccc2)[nH]c1C(=O)O |  | -21.7% [at 11.4 µM]
C=Cc1c(C)c2cc3nc(cc4[nH]c(cc5nc(cc1[nH]2)C(C)=C5CCC(=O)O)c(CCC(=O)OC)c4C)[C@@]1(C)C3=CC=C(C(=O)OC)[C@H]1C(=O)OC (tested in a mixture with another compound) | 1.26 µM (active) | 
CCN1C(=O)CC(N2CCN(CC(=O)NC(C)C)CC2)C1=O (stereo not drawn) | inactive | 
COc1cccc(-c2cncnc2NCc2cnc(C)cn2)c1 |  | 4.41% [at 2.29 µM]
CC1=NCC[N@@+]1(CCc1ccccc1)Cc1ccccc1 |  | -1.38% [at 11.4 µM]
Cc1cnc(CNc2ccnc(-c3c(C)noc3C)n2)cn1 |  | 19.4% [at 2.29 µM]
CCSc1nnc2n(N)c(=O)c3ccccc3n12 | inactive | 
Clc1ccc(Cn2c(CN3CCCC3)nc3ccccc32)cc1 |  | -38.8% [at 25.6 µM]
Cc1cccc(C)c1OC1(c2ccccc2)OC(=O)c2ccccc21 (stereo not drawn) | 2.51 µM (active) | 
COc1ccc2nc(N)sc2c1 | inactive | 
COc1ccc(NC(=O)CSc2nc3ccccc3c(=O)n2CCC(=O)N2CCCCC2)cc1 | 3.98 µM (active) | 
O=C(OC(C(=O)O)C(OC(=O)c1ccccc1)C(=O)NCc1ccccc1)c1ccccc1 (stereo not drawn) | inactive | 
c1ccc(C[n+]2cccc(-c3cc4ccccc4[nH]3)c2)cc1 |  | -9.64% [at 11.4 µM]
